The supplement of paper PMC10121225
Counter-ions that a name gives are not always drawn.

System: hN + hpA co-culture (H1 iNGN2 human neurons + human primary astrocytes)
Test: presynaptic density (SYNAPSIN1 puncta per MAP2 neurite area), Z-score vs DMSO controls; higher = more presynaptic puncta (synapse-promoting)
Conditions: 3 µM; 72 h
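Further: immunostained co-cultures imaged by high-content microscopy, Z-score per plate against mean and SD of 0.1% DMSO wells, compounds added on differentiation day 18, analysed day 21.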

| Structure (SMILES) | presynaptic density (Z-score) |
| --- | --- |
| C[C@@]12N[C@@H](Cc3ccccc31)c1ccccc12 [(-)-MK 801 maleate] | -0.122 |
| O=C(O[C@H]1C[C@H]2CC[C@@H](C1)[N+]21CCCC1)C(O)(c1ccccc1)c1ccccc1 [Trospium chloride] | -0.748 |
| Cc1cc2c(C(C)C)c(O)c(O)c(C=O)c2c(O)c1-c1c(C)cc2c(C(C)C)c(O)c(O)c(C=O)c2c1O | -4.31 |
| O=[N+]([O-])C=Cc1ccc2c(c1)OCO2 [MNS (3,4-Methylenedioxy-Œ≤-nitrostyrene] | -0.543 |
| CCCN1CCO[C@@H]2c3cc(O)ccc3OC[C@H]21 | 0.0588 |
| CCc1c(C(=O)C(N)=O)c2c(OCC(=O)O)cccc2n1Cc1ccccc1 | 0.584 |
| Cn1cc(C2=C(c3cn(C4CCN(Cc5ccccn5)CC4)c4ccccc34)C(=O)NC2=O)c2ccccc21 [Enzastaurin] | 0.0046 |
| CN1CCCCC1Cn1cc(C(=O)c2cc([N+](=O)[O-])ccc2I)c2ccccc21 (centres undefined) | -0.667 |
| Cc1cc(SCc2sc(-c3ccc(C(F)(F)F)c(F)c3)nc2C)ccc1OCC(=O)O | 0.227 |
| N[C@@H]1C[C@H]1c1ccccc1 [Tranylcypromine (2-PCPA) HCl] | 0.259 |
| O=C(O)CNC(=O)c1c(O)c2ccccc2n(Cc2ccccc2)c1=O | 0.0398 |
| COc1ccc(C(=O)N2CCCC2=O)cc1 [Aniracetam] | 0.286 |
| C[C@](O)(COc1ccc(C#N)cc1)C(=O)Nc1ccc(C#N)c(C(F)(F)F)c1 | -0.892 |
| O=c1[nH]c2ccc(Cl)cc2c(N[C@@H]2CN3CCC2CC3)c1-c1nc2ccccc2[nH]1 | -2.58 |
| CCC(COC(=O)c1cc(OC)c(OC)c(OC)c1)(c1ccccc1)N(C)C (centres undefined) | 0.31 |
| C=C1C[C@@H]2[C@H](CC[C@]3(C)C(=O)CC[C@@H]23)[C@@]2(C)C=CC(=O)C=C12 [Exemestane] | 0.646 |
| Cc1sc2c(c1C)C(c1ccc(Cl)cc1)=N[C@@H](CC(=O)OC(C)(C)C)c1nnc(C)n1-2 | 2.8 |
| CC(=O)O[C@H]1C[C@@H]2CC[C@@H]3[C@H](CC[C@@]4(C)[C@H]3C[C@H]([N+]3(C)CCCCC3)[C@@H]4OC(C)=O)[C@@]2(C)C[C@@H]1[N+]1(C)CCCCC1 [Pancuronium dibromide] | -0.361 |
| C[C@@H]1O[C@@H](O[C@H]2C[C@@H](O)[C@]3(CO)[C@H]4[C@H](O)C[C@]5(C)[C@@H](C6=CC(=O)OC6)CC[C@]5(O)[C@@H]4CC[C@]3(O)C2)[C@H](O)[C@H](O)[C@H]1O [Ouabain] | -1.54 |
| CCOC(=O)c1cncn1[C@H](C)c1ccccc1 [Etomidate] | 0.377 |
| CCN(CC)C(=O)c1ccc(C2=CC3(CCNCC3)Oc3cccc(O)c32)cc1 | -0.78 |
| CC[C@@H]1/C=C/C=C/C[C@H](C)[C@H](O)[C@](C)(O)C(=O)[C@H](C)[C@@H](O)[C@H](C)C(=O)[C@H](C)[C@@H](O)[C@H](C)/C=C/C(=O)O[C@H]2[C@@H](C)[C@@H](CC1)O[C@@]1(CC[C@@H](C)[C@@H](C[C@H](C)O)O1)[C@@H]2C [Oligomycin A] | -1.28 |
| CN1CCc2cc3c(cc2C1C1OC(=O)c2c1ccc1c2OCO1)OCO3 (single isomer, unassigned; (+)) [(+)-Bicuculline] | -0.322 |
| O=C1CC[C@@]2(O)[C@H]3Cc4ccc(O)c5c4[C@@]2(CCN3CC2CC2)[C@H]1O5 [Naltrexone HCl] | 1.84 |
